# Assay outcomes as filed in PubChem BioAssay.
# Most compounds without a hit are left out; they make up all but 14% or so of the library.
# USP30 block: inhibitors of human USP30 deubiquitinase; Ubiquitin carboxyl-terminal hydrolase 30 (Homo sapiens), Q70CQ3; purified USP30, Ub-rhodamine cleavage fluorescence; inhibition, % at 25 µM; hit rate 5.3% among 47,000; AID 1645860, 2021
# USP28 block: inhibitors of human USP28 deubiquitinase. purified USP28, Ub-rhodamine cleavage fluorescence, 30 min. inhibition, % at 25 µM. hit rate 3% among 47,000. AID 1645857, 2021
# USP10 block: inhibitors of human USP10 deubiquitinase | Ubiquitin carboxyl-terminal hydrolase 10 (Homo sapiens), Q14694 | purified USP10, Ub-rhodamine fluorescence, 60 min | inhibition, % at 20 µM | hit rate 1.1% among 47,000 | AID 1645856, 2021
# USP8 block: inhibitors of human USP8 deubiquitinase; Ubiquitin carboxyl-terminal hydrolase 8 (Homo sapiens), P40818; purified USP8, Ub-rhodamine cleavage fluorescence, 30 min; hit rate 4.2% among 47,000; inhibition, % at 20 µM
# USP17 block: inhibitors of human USP17 deubiquitinase | inhibition, % at 50 µM | hit rate 6.5% among 47,000 | purified USP17, Ub-rhodamine cleavage fluorescence, 3 h
# Numbers without * were called inactive; / = no result given. Rule as the data show it: active = inhibition above about 30%; inactive = the rest.
SMILES,USP30 block,USP28 block,USP10 block,USP8 block,USP17 block
Cc1c(C(=O)Nc2ccc(Oc3ccccc3)cc2)nnn1-c1cccc(Cl)c1,25,50*,9,13,16
O=C(Nc1ccccc1)Nc1ccc(F)c(-c2nnc(-c3ccccc3)o2)c1,1,-5,27,25,2
CCOc1cccc(C2c3c(oc4ccc(C)cc4c3=O)C(=O)N2CCN2CCOCC2)c1 (centres undefined),21,9,-1,40*,25
O=C(CNc1ncnc2sc(-c3ccccc3)cc12)Nc1ccc(F)c(F)c1,-208,-40,2,-16,-25
COCCN1C(=O)c2ccccc2C(C(=O)Nc2cc(C)ccn2)C1c1cccs1 (centres undefined),33*,7,1,16,9
CC(=O)C1=C(O)[C@@]2(O)C(=O)c3c(c(C)c4ccc(C)c(O)c4c3O)C[C@H]2[C@@H](N)C1=O,-126,66*,-3,-104,49*
O=C(NCc1ccco1)c1nnn(Cc2ccccc2Cl)c1-n1cccc1,-115,6,-12,25,33*
O=C(Nc1nnc(Cc2ccccc2)s1)c1cc(=O)[nH]c2ccccc12,0,-8,2,8,5
CSc1cccc(C(=O)Nc2ccc(-c3nc4ccccc4[nH]3)cc2)c1,32*,20,13,15,63*
O=C1c2oc3ccccc3c(=O)c2C(c2ccco2)N1c1nc2ccc(F)cc2s1 (centres undefined),-51,-10,-7,-20,-11
CN1C(=O)CCc2cc(NC(=O)c3cc4ccccc4[nH]3)ccc21,-88,-32,-7,-13,33*
O=C(c1cc(C2CC2)[nH]n1)N1CCN(CCOc2ccc(Cl)cc2)CC1,20,10,0,9,-1
Cn1nc(C2CC2)cc1C(=O)N1CCC[C@]2(CCC(=O)N2)[C@H]1c1ccc(F)cc1,14,1,1,5,7
CCc1nc(-c2cccc(NC(=O)c3ccc(C#N)cc3F)c2)no1,24,51*,2,12,43*
CC(=O)Nc1nc2n(n1)C(c1ccccc1)CC(=O)N2 (centres undefined),-4,-2,5,3,-5
O=C(c1ccc2ccc(N3CCN(c4ncccn4)CC3)n2c1)N1CCCC1,-317,-80,-9,0,-74
O=C(c1ccc(N2CCOc3ccccc32)s1)N1CCCCC1,29,20,3,2,28
COc1ccc(C(=O)Nc2cc(OC)c(NC(=O)CN3CCOCC3)cc2OC)cc1,-121,-32,-5,58*,-5
Cc1ccc(NC(=O)Cn2c(Nc3cccc(C)c3)nc(C)cc2=O)cc1,58*,16,1,3,36*
COc1ccc(-c2c3c(nc4c(C#N)c(C)n(-c5ccccc5)c24)CCC3)cc1,15,3,3,15,17
O=C(CN1CCOCC1)Nc1nc(-c2ccc3c(c2)CCN3C(=O)C2CC2)cs1,-7,-7,0,-11,0
Cc1ccc(C(=O)NCc2ccc(C(=O)Nc3cccc(C)c3)o2)cc1,44*,24,0,-8,60*
O=C(c1ccc2ncccc2c1)N1CCOC(c2cccc(Cc3cccc(Cl)c3)n2)C1 (centres undefined),-23,15,-9,-14,-4
CCc1ccc(NC(=O)Cc2nc(-c3ccc(O)cc3O)cs2)cc1,/,/,-5,-23,38*
O=C1CC(c2cccc(O)c2)c2ccc3ccccc3c2N1 (centres undefined),-15,25,12,20,-6
SMILES,USP30 block,USP28 block,USP10 block,USP8 block,USP17 block
O[C@H]1[C@H](NC2CCOCC2)[C@@H](c2ccncc2)C[C@H]1O,-46,-14,0,-7,-43
CC12Oc3cc(CO)cc(O)c3C(=O)C1(O)C(O)CCC2O (centres undefined),3,14,0,0,-12
Cc1cc(C)c2c(=O)n(CC(=O)NCc3ccc(OC(C)C)cc3)c(=O)n(C)c2n1,4,7,-2,18,13
CCn1cc2c(n1)c(=O)n(Cc1ccccc1)c(=O)n2CC(=O)Nc1ccc(C)cc1C,33*,16,30*,93*,36*
CCOc1ccc(-c2cc3nc(C4CCN(C(=O)OC(C)(C)C)CC4)c(C(=O)Nc4cc(F)ccc4F)cn3n2)cc1,-8,10,2,56*,46*
Cc1nn(-c2ccccc2)c(C)c1C(=O)OCC(=O)N(C)c1ccccc1,16,8,1,9,12
O=C1c2ccccc2-n2c1nc1ccccc1c2=O,-12,-7,5,21,50*
CC(Cc1ccco1)NC(=O)c1cccc(NC(=O)c2nnc(C3CC3)s2)c1 (centres undefined),-3,0,3,0,31*
COc1ccccc1CC(=O)N1CCN(c2cccc3[nH]ccc23)CC1,-26,-5,-6,58*,13
Clc1ccc2nc(NC3=NCN(CCc4ccccc4)CN3)nc(-c3ccccc3)c2c1,38*,27,-1,9,-5
COc1ccccc1-c1nc(-c2nnn(-c3ccc(C)cc3)c2C)no1,0,11,7,11,7
Cn1cnnc1-c1cccc(NC(=O)Nc2cccc3ccccc23)c1,28,24,-2,70*,42*
COc1c2n(c3ccccc13)[C@@]1(O)C(=O)N(C)C(=O)[C@@]1(O)c1c-2n(C)c2ccc(Cl)cc12,-64,42*,25,-17,59*
CC(C)(C)C(=O)N1CCCC(c2cncc(N3CC4(CCCCC4)OC3=O)n2)C1 (centres undefined),45*,25,2,-9,18
Nc1ncc(-c2cccc(F)c2)c(C2CCCCN2C(=O)c2ccn[nH]2)n1 (centres undefined),-11,-6,0,-2,-10
COc1cccc(NC(=O)c2nnn(-c3ccccc3)c2C(C)C)c1,12,27,6,16,11
Cc1cc(C2CCCN2S(=O)(=O)c2ccc3c(c2)OCCO3)no1 (centres undefined),20,19,0,29,16
O=C1CC(C(=O)Nc2ccccc2F)n2ncc(-c3ccccc3)c2N1 (centres undefined),8,18,5,23,44*
CCOC(=O)c1cc(-c2ccccc2)sc1NC(=O)c1ccccc1OC,6,-2,1,-2,3
Cc1ccc(NC(=O)C2CCCN(C(=O)c3cc(-c4ccccn4)n[nH]3)C2)cc1 (centres undefined),-2,-9,-1,-272,-70
COc1ccc(NC(=O)Cn2cnc(NC(=O)c3ccccc3)n2)cc1,-1,10,-14,26,46*
Cc1ncsc1CN1CC[C@H]2O[C@H](C(=O)Nc3cccnc3)CC[C@H]21,3,5,0,-20,1
COc1ccc(OCC(=O)N2CCC(c3[nH]nc4nccnc34)CC2)cc1,11,9,3,7,17
